Experimental data from PubChem BioAssay AID778 (Sanford-Burnham Center for Chemical Genomics, 2007).
The whole screen tested about 96,000 compounds, of which about 20,000 (21%) were called active. Not all results are given here. Unmarked numbers belong to inactive results.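 How the source made its calls: active means CYP2C19 inhibition above a set limit at 5 µM in the primary screen (cut at about 50% in these data); inactive means the rest.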

The compounds below were run against Cytochrome P450 2C19 (Homo sapiens) (UniProt P33261) (assay: blockers of cytochrome P450 2C19 activity – biochemical, luminescence, ADME assay, primary screen (AID 778;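 further: plate controls were negative control wells for no effect and 2.5 mM tranylcypromine positive control for full effect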)). Details: CYP2C19 Supersomes, luciferin-H EGE luminescence, 30 min; at 5 µM; hits give high values.
Sequence of Cytochrome P450 2C19 (Homo sapiens) (P33261 whole entry, looked up): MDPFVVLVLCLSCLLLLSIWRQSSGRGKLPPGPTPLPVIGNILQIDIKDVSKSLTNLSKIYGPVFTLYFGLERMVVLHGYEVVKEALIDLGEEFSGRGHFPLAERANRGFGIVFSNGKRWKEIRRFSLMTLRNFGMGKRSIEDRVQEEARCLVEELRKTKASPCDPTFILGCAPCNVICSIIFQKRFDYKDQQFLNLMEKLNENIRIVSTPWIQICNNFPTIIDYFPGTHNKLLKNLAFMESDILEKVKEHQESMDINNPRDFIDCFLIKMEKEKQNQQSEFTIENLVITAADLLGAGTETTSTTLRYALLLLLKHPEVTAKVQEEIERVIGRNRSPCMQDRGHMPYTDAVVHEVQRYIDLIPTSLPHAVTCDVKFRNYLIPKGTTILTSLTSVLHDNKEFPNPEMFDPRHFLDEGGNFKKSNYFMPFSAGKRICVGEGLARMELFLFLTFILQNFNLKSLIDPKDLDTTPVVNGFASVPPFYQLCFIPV

SMILES | inhibition
Cc1ccc(C)c(NC(=O)CSc2nnc(Cc3cccn3C)n2-c2ccc(F)cc2)c1 | 15.6%
Cc1ccc(S(=O)(=O)NCCSC(C)(C)C)cc1 | 11.6%
CCOc1ccc(CC(=O)Nc2ccc(S(=O)(=O)Nc3cc(C)on3)cc2)cc1OCC | 2%
COCc1[nH]nc2c1C(C1C=CCCC1)C(C#N)=C(N)O2 (stereo unspecified) | 17.2%
COC(=O)CNS(=O)(=O)c1ccc(OC)cc1 | 10.3%
CCOC(=O)c1nnn(CC(=O)Nc2cccc(F)c2)c1C(=O)OCC | 95.7% (active)
COc1cccc(-c2nnc(N(C)C(=O)c3ccno3)s2)c1 | 11.1%
N/C(=N\OC(=O)Nc1ccc(Cl)c(Cl)c1)c1ncc(C(F)(F)F)cc1Cl | -13.4%
COCCOC(=O)C1=C(C)N=c2s/c(=C\c3cccs3)c(=O)n2C1c1cccs1 (stereo unspecified) | 45.2%
Cc1ccc(F)cc1NC(=O)c1ccc2c(c1)OCO2 | 33.3%
Cc1cccc(C)c1NC(=O)N1CC=C(n2c(=O)[nH]c3ccccc32)CC1 | -0.4%
CCOCCCNC(=O)c1c[nH]c2cc(C)ccc2c1=O | -3.9%
CN1CCN(S(=O)(=O)c2ccc(NC(=O)C3CCCO3)cc2)CC1 (stereo unspecified) | 3.5%
CCOc1ccc2[nH]c(=O)c(C(c3nnnn3CCOC)N3CCOCC3)cc2c1 (stereo unspecified) | 11.5%
COc1cccc(-c2nnc(SCCOc3ccc4c(C)cc(=O)oc4c3)o2)c1 | -15.6%
COc1cccc(-c2cc3nc4c(c(N5CCC6(CC5)OCCO6)n3n2)CCCC4)c1 | 24.8%
COCCCNC(=O)COc1cc(C)c(Cl)c(C)c1 | 86.2% (active)
COc1cccc(N(CC(=O)N2CCc3ccccc3C2)S(C)(=O)=O)c1 | 31.3%
CCCS(=O)(=O)N1CCCC(C(=O)NCCN2CCCCC2C)C1 (stereo unspecified) | -13.4%
Nc1cc(=O)nc(SCc2ccccc2)n1Cc1ccco1 | 32.6%
CCN(CC)CCN1C(=O)C(=O)/C(=C(/O)c2cnn(-c3ccccc3)c2C)C1c1cccs1 (stereo unspecified) | -2%
CC12CCC(C(=O)N3CCN(c4ncccn4)CC3)(c3nc4ccccc4nc31)C2(C)C (stereo unspecified) | 31.7%
Cc1ccc(N2CCN(/N=C/c3cccs3)CC2)cc1 | 35.3%
COc1ccc(-n2ncc3c(N4CCCc5ccccc54)ncnc32)cc1 | 12.3%

SMILES | inhibition
CCC1(C)Cc2c(sc3nc(SC)nc(N)c23)CO1 (stereo unspecified) | 80.9% (active)
O=C(O)C1CC(=O)N(Cc2cccnc2)C1 (stereo unspecified) | -2.1%
COC(=O)C(C)Oc1ccc2c(-c3cccc([N+](=O)[O-])c3)cc(=O)oc2c1 (stereo unspecified) | 28.8%
O=S(=O)(/C=C/c1ccccc1)NCCc1ccccn1 | 53.8% (active)
CCC(C)N1C(=O)S/C(=C/c2ccc(Sc3nc4ccccc4[nH]3)o2)C1=O (stereo unspecified) | 43.3%
Cc1ccc(-n2nc3ccc(NC(=O)/C=C/c4ccco4)cc3n2)cc1C | -6.9%
CCn1c(Cc2ccccc2)nnc1SCC(=O)Nc1ccccc1 | 74% (active)
CC(c1nnc(SCC(=O)Nc2sccc2C#N)n1-c1ccc(Cl)cc1)N(C)C (stereo unspecified) | 31.1%
CCS(=O)(=O)N1CCN(C(=O)c2cccs2)CC1 | 56.5% (active)
COc1cccc(N2CCN(C(=O)Nc3ccc4c(c3)NC(=O)CO4)CC2)c1 | -6.5%
CC(CNC(=O)c1ccc(Br)o1)NC(=O)c1ccc(Br)o1 (stereo unspecified) | 10.7%
FC(F)(F)COc1nc(N2CCCCC2)nc(N2CCNCC2)n1 | -9.3%
CN1CCN(CCCNC(=O)c2cc3c(=O)oc4ccccc4c3s2)CC1 | -1.6%
N#Cc1c(C(F)(F)F)cc(-c2ccccc2)nc1SCC(=O)N1CCOCC1 | 0%
O=C1C2C3C=CC(C4CC34)C2C(=O)N1/N=C/c1ccc(-c2ccccc2[N+](=O)[O-])o1 (stereo unspecified) | 72.2% (active)
O=C(CCOc1ccccc1)NCc1ccccc1 | 57.6% (active)
COC(=O)c1ccccc1NC(=O)CN(Cc1ccccc1)S(C)(=O)=O | 17.1%
COc1ccc(OC)c2c1sc(=NC(=O)CN1C(=O)CCC1=O)n2C | 11.6%
O=C(Oc1ccccc1)c1ccc2nccnc2c1 | 20.3%
COc1ccc(NC(=O)C(NC(C)=O)C(=O)NCc2ccccc2Cl)cc1 (stereo unspecified) | 12.9%
O=C(CSCc1ccc(Br)cc1)Nc1ccc(S(=O)(=O)N2CCCCCC2)cc1 | 27.3%
CC(C)N1C(=O)C2C(C(=O)NC3CCCCC3)C3C=CC2(O3)C1C(=O)NC1CCCC1 (stereo unspecified) | 6.6%
Cc1[nH]c2ccccc2c1C(=O)COC(=O)C(C)C | 25.9%
COc1ccc(-c2nc(CS(=O)CC(=O)NCc3cccnc3)c(C)o2)cc1OC (stereo unspecified) | 24.2%

SMILES | inhibition
CCOC(=O)c1[nH]c(C)c(C(=O)OCC(=O)N2c3ccccc3CC2C)c1C (stereo unspecified) | 0.9%
CCOc1cc2[nH]c(=O)n(CCC(=O)NCc3ccc(OC)cc3)c(=O)c2cc1OCC | -6%
CCOC(=O)c1cnc2sccn2c1=O | -11.8%
O=C(NCCc1ccccn1)c1cc(C(=O)C2CCCCC2)c[nH]1 | -1.5%
CCc1c(-c2ccccc2)nc(N)c(C#N)c1-c1cccs1 | 2.8%
C=CCn1c(N)c(S(=O)(=O)c2cccs2)c2nc3ccccc3nc21 | 80.5% (active)
CCCC(=O)Nc1nnc(CC(=O)OCC)s1 | -0.3%
Oc1ccc(-c2onc3ccc(Cl)cc23)cc1 | 19%
CC(=O)NS(=O)(=O)c1ccc(NC(=O)/C=C/c2ccccc2Cl)cc1 | 4%
CCc1c(C)nc(N2CCN(Cc3ccccc3)CC2)[nH]c1=O | 2.4%
Cc1cc(C)nc(N(C#N)CC(=O)Nc2ccccc2)n1 | -2.6%
COc1ccc(C2C3=C(OC(C)=O)c4ccccc4C3=Nc3c2c(=O)n(C)c(=O)n3C)cc1 (stereo unspecified) | -6.9%
CCOC(=O)C1CCCN(C(=O)c2cncc(Br)c2)C1 (stereo unspecified) | 82.7% (active)
Cc1cccc(C(=O)Nc2nnc(Cc3c[nH]c4ccccc34)s2)c1 | 8.7%
COC(=O)Cc1cc(=O)n(-c2nc3ccccc3s2)[nH]1 | 13.8%
O=C(O)C1CCN(C(=O)OCc2ccccc2)CC1 | 31.9%
CC(=O)c1cccc(NC(=O)Nc2ccc(C)cc2)c1 | -13.3%
C/C(=N\NC(=O)c1nc(C)cc(C)n1)c1ccccc1 | -4%
CC(C)[C@H](NC(=O)Nc1ccc(S(N)(=O)=O)cc1)C(=O)O | -1.3%
Cc1ccc(S(=O)(=O)n2cnc3ccccc32)c(C)c1 | 4.5%
CCC1SC2=NCCN2C1(O)c1ccc(Cl)cc1 (stereo unspecified) | 94.6% (active)
Cc1cc(C)cc(NC(=O)CSCc2cnn(-c3ccccc3)c2-n2cccc2)c1 | 47.5%
Cc1ccccc1CS(=O)(=O)CC1(O)CCN(C(=O)c2cccc(C(F)(F)F)c2)CC1 | 19.1%
Cc1ccc(S(=O)(=O)NCC(=O)N(CC(=O)NC2CCCCC2)Cc2ccco2)cc1 | 15.5%

SMILES | inhibition
COc1ccc(-c2nc(-c3ccccc3)no2)c(OC)c1 | 12.8%
O=P(O)(CP(=O)(c1ccccc1)c1ccccc1)c1ccccc1 | -1.3%
CCc1ccc(CNC(=O)C2CC(=O)N(CCc3ccc(C)cc3)C2)cc1 (stereo unspecified) | 54.2% (active)
O=C(c1ccccn1)c1ncc(C(F)(F)F)cc1Cl | 44.3%
CC(=O)c1ccc2c(c1)c1ccccc1n2CC(C)C | 16.4%
COc1ccccc1C(=O)N1CCN=C1SCc1cccnc1 | 88.2% (active)
Cc1cc(C)n(C(=O)c2ccc(S(=O)(=O)N3CCCC3)cc2)n1 | 68.7% (active)
CCOc1ccc(CN(Cc2ccco2)S(=O)(=O)c2ccc(-n3cnnn3)c(OC)c2)cc1 | 57.7% (active)
COC(=O)c1ccc(NC(=O)CSc2nnc(-c3ccncc3)n2C)cc1 | 54.6% (active)
O=C(CNS(=O)(=O)c1ccc(Br)s1)NCc1ccc2c(c1)OCO2 | 63.1% (active)
Cn1c(=N)n(CC(O)c2ccccc2)c2ccccc21 (stereo unspecified) | -12.3%
CC(C)Cc1ccc(S(=O)(=O)N2CCN(C(=O)c3ccco3)CC2)cc1 | 28.1%
CN1C(=O)c2ccccc2C(C(=O)NCCCN2CCCC2)C1c1c[nH]c2ccccc12 (stereo unspecified) | -6.7%
CCOC(=O)c1ccc(N2C(=O)CC(N(C)Cc3ccccc3)C2=O)cc1 (stereo unspecified) | -4%
C=C(C)CSc1nc(N)c2c3c(sc2n1)CCC3 | 60.4% (active)
COCCCN1C(=O)c2ccc(C(=O)Nc3ccc(OC)cc3OC)cc2C1=O | 61.8% (active)
Cc1cccc(NC(=O)/C(=C\c2ccco2)NC(=O)c2ccccc2)c1 | 13.6%
CCOC(=O)Nc1ccc2c(c1)N(C(=O)CCN1CCN(CCO)CC1)c1ccccc1CC2 | -24.8%
CSc1nc(N)c(C#N)c(-c2ccccc2Cl)c1C#N | -13.6%
Cc1cc(C(=O)CC#N)c(C)n1CC(F)(F)F | 17%
CCCCCNC(=O)Cc1ccc(OC)cc1 | 92.4% (active)
Cc1ccc(CNC(=O)C2CCCN(S(C)(=O)=O)C2)cc1 (stereo unspecified) | 26.6%
O=C(CSc1nc(-c2ccco2)cc(C(F)(F)F)n1)N1CCc2ccccc2C1 | 42.7%
COc1ccccc1-c1nnc(SCC(=O)Nc2ccccc2)o1 | 69.7% (active)
